Assay results reported in PubChem BioAssay (NCI).
About 83,000 compounds went through this panel and 20% of them were active in at least one assay; those are over-represented in the sample as a whole.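 Compound tested at a single concentration for 48 hours in 96-well plates; a percent growth value below 10 was scored as active.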 Values without a mark were called inactive. Active and inactive are the calls of the source.

Tested on: NCI/ADR-RES ovarian
Test: NCI-60 one-dose screen, 48 h (100 = growth as untreated, 0 = no growth, -100 = all killed)
Settings: 10 µM
Method: Growth inhibition of the NCI/ADR-RES human […] tumor cell line is measured as a screen for anti-cancer activity. Cells are grown in 96 well plates and exposed to the test compound for 48 hours. Compounds are tested at a single concentration, which is 10^-5 M for most compounds. The reported endpoint is percent growth (GI% or GIPRCNT), where numbers from 0 - 100% represent growth inhibition, and numbers from -100% - 0 represent cell death. For example, a value of 40 represents 60% growth inhibition. A value of 0 means no net growth occurred over the course of the experiment. A value of -40 indicates 40% of cells at the beginning of the experiment died by the end of the experiment. A value of -100 means all cells are dead at the end of the experiment.
NCI-60 Human Tumor Cell Lines Screen was performed using the standard one-dose NCI protocol, which is described in more detail at https://dtp.cancer.gov/discovery_development/nci-60/default.htm.
Compounds with GIPRCNT values below 10 were considered active. Activity score was based on GIPRCNT using the following formula: […]
Score is 0 for GIPRCNT values of 100 or above, 50 for GIPRCNT values of 0, and 100 for GIPRCNT values of -100.

SMILES	growth
C/C(O)=C(\C=N\C(N)=S)C(=O)Nc1ccccc1	110%
O=S(=O)(O)CC(O)CN1CCN(CCO)CC1 (stereo not given)	99.7%
[O-][N+](=Nc1cccc(Cl)c1)c1cccc(Cl)c1	99%
O=P(O)(O)OCC(O)CO (stereo not given)	106%
N/N=C(/Cc1ccccc1)NNC(N)=S	107%
OC1CCCc2ccccc21 (stereo not given)	108%
C=CCc1cc(C(C)=O)cc(OC)c1O	107%
CC1(C)S(=O)(=O)OCCOS1(=O)=O	103%
CC1C(=O)c2ccccc2CC1C(=O)O (stereo not given)	102%
COc1ccc(C(O)c2ccccc2)cc1 (stereo not given)	105%
CCOC(=O)Nc1nn[nH]n1	103%
Cc1ccccc1C1N=C2Oc3ccccc3C=C2C(=O)N1 (stereo not given)	9.64% (active)
CCOC(=O)C1=C(C)NC(=O)NC1c1cccs1 (stereo not given)	111%
CC1(C)/C(=C\CO)C2CCC1C2 (stereo not given)	105%
O=C(CCl)N1CCN(C/C=C/c2ccccc2)CC1	105%
COC(=O)C(C)Oc1ccc(OC#N)cc1 (stereo not given)	99.9%
COc1ccc(NC(=O)CCl)cc1	77%
COc1cccc(O)c1O	85.6%
O=C(Nc1ccccc1)OCCc1ccccc1	110%
O=C(CS)Nc1ccc2ccccc2c1	112%

SMILES	growth
Cc1ccc(C(=O)c2ccccc2)c(C)c1	99.7%
N#CCCN(CCCN1CCOCC1)CN1C(=O)c2ccccc2C1=O	109%
C=CCNc1ccccc1	114%
Cn1cnc2nc(Cl)nc(Cl)c21	27.1%
CC(C)OC(C(=O)O)c1ccccc1 (stereo not given)	104%
O=C(CN1CCNCC1)N1CCOCC1	107%
COc1ccc(/C=C/c2cccc[n+]2C)cc1	103%
CCN1C(=O)/C(=C/C=C/N(C)c2ccccc2)SC1=S	81.5%
Nc1nc(N)c(N=Nc2ccc(C(=O)O)cc2)c(N)n1	101%
CCCCNC1(C#N)CCN(Cc2ccccc2)CC1	88.3%
C=CC(=O)OCCCCCCCC	105%
O=C(N/N=C\c1cc(Br)cc(Br)c1O)N/N=C/c1cc(Br)cc(Br)c1O	35.6%
O=C(O)C(Cc1ccccc1)C(=O)O	106%
CC(C)NC(=O)OCc1c(COC(=O)NC(C)C)c(-c2ccc(Cl)c(Cl)c2)n2c1SCC2	38.2%
Cc1cc(C)c(CC(=O)O)c(C)c1	103%
C#CC(C(C)C)N(CCO)CCCC (stereo not given)	110%
OCCN1CCOCC1	116%
CC1Cc2ccccc2O1 (stereo not given)	110%
N#CSc1cc(S(N)(=O)=O)ccc1N	108%
COCCOCCCl	109%
